Screening results from PubChem BioAssay.
Hits are enriched below; roughly 21% of the tested compounds scored in any of these assays.
D3 antag = antagonists of human D3 dopamine receptor. P35462. D3R cells, DiscoveRx beta-arrestin luminescence, antagonist mode; hits give low values. max response, negative = inhibition, %. 360,000 compounds, 2.5% hits. AID 652054; in the data active = max response below about -50%; inconclusive = no clear call, values can overlap the other calls
Target sequence (P35462 whole entry, looked up): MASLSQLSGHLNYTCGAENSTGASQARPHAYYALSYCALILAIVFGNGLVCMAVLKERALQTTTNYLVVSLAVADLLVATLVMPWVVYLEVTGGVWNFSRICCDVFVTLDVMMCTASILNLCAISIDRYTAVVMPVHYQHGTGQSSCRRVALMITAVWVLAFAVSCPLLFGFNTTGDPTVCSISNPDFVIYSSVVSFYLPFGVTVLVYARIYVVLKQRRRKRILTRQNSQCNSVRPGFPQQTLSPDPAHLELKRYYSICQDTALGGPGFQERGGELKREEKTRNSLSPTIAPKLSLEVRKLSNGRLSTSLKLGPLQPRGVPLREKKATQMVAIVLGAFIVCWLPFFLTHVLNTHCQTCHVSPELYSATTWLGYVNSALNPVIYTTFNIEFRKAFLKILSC
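Cells expressing the human receptor were seeded at 1500 cells/well, incubated overnight at 37 degrees C in 5% CO2, then exposed to library compounds with dopamine controls for 90 minutes at 37 degrees C before luminescent detection.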
IL-1B inflam inh = blocks inflammasome-driven IL-1 beta release; AID 743279; activity change, % at 57.5 µM; 360,000 compounds, 4.7% hits; THP-1 LPS/ATP IL-1B secretion, AlphaLISA, 16 h; hits give low values; in the data active = activity change below about -50%; inconclusive = mostly about -30% to -49%
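Secreted IL-1B measured by AlphaLISA bead assay after 16 h compound exposure of THP-1 cells; compounds (final up to 57.5 uM) added 1 h before LPS (250 ng/mL) and ATP (1.25 mM) stimulation; lower signal means less secretion.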
TDP1 cell noCPT = qHTS for Inhibitors of human tyrosyl-DNA phosphodiesterase 1 (TDP1): qHTS in cells in absence of CPT; DT40 Tdp1-/- hTDP1 cells, no CPT, ATP luminescence, 48 h; 420,000 compounds, 15% hits; Potency, µM (titrated, usually from 46.2 µM), hits mostly inhibitors; also: nearly all actives have a fitted effect of over 55% in size
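Compound effects on proliferation are scored in DT40 Tdp1-/-;hTDP1 cells in the absence of CPT. ATP levels (CellTiter-Glo luminescence) are recorded after a ≥48 hr, 37 °C incubation.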
DRD3 agonist = D3 dopamine receptor (human) agonism | P35462 | max activation, % | D3R DiscoveRx beta-arrestin cells, luminescence, 90 min | 410,000 compounds, 0.58% hits | AID 652048; in the data active = max activation above about 30%
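Agonist mode: compounds and dopamine controls were applied to plated cells for 90 min at 37 degrees C after an overnight attachment at 1500 cells/well. Luminescent read-out followed 30 - 60 minutes at room temperature with DiscoveRx detection reagent.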
ClpP mod = qHTS Assay for Activators of ClpP; 340,000 compounds, 1.9% hits; Potency, µM (series often up to 57.5 µM); ATP-dependent Clp protease proteolytic subunit (Bacillus subtilis (strain 168)), P80244; purified B. subtilis ClpP, FRET peptide cleavage, 20 min; active = well fitted falling curve with a large enough effect; inconclusive = small, poorly fitted or top-dose-only effect; inactive = no such curve, though single readings can be large or run the other way; also: the source files actives as falling curves though it sought activators and does not explain the sign; nearly all actives have a fitted effect of over 65% in size
Target sequence (P80244 whole entry, looked up): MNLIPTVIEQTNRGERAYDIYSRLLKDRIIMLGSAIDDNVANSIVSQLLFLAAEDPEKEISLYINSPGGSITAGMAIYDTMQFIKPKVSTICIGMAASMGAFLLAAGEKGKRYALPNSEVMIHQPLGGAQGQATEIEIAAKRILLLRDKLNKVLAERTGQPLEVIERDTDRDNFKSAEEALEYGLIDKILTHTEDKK
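Buffer: 100 mM Tris/HCl pH8, 100 mM KCl, 0.05% low protease BSA, 2.5% glycerol, 0.01% Tween-20. ClpP 10 microg/mL final; 20 min RT; delta FRET normalized to ADEP and DMSO controls.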
TDP1 cell CPT = growth inhibition of DT40 Tdp1-/-;hTDP1 cells with camptothecin (screen for TDP1 inhibitors); 420,000 compounds, 12% hits; chicken DT40 Tdp1-/-;hTDP1 cells + 20 nM CPT, ATP luminescence, 48 h; Potency, µM (doses to about 46.2 µM), actives largely listed as inhibitors; also: nearly all actives have a fitted effect of over 55% in size
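Cell growth measured by CellTiter-Glo luminescence after a minimum 48 h, 37 C compound exposure with 20 nM CPT in Tdp1-knockout DT40 cells stably expressing hTDP1, seeded 400/well; qHTS titration format.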
Of the large screens only hits and unclear results are named; the others gave an inactive call. Unless noted, calls follow the shape of the dose curve; as a rule, active = well fitted inhibition curve with a large enough effect; inconclusive = small, poorly fitted or top-dose-only effect; inactive = flat fitted curve, though single readings scatter.

COc1cc2[nH]c(C(=O)NCc3ccccc3)cc2c(OC)c1OC	D3 antag -105, IL-1B inflam inh -65, TDP1 cell noCPT inconclusive (no result: ClpP mod)
CCCCCCn1c(O)c(/C=C2\C=NN=C2c2ccccc2)sc1=S	IL-1B inflam inh -87, TDP1 cell noCPT 23µM, TDP1 cell CPT inconclusive
COc1ccc(N2CCN(c3nc4c(C)cccn4c(=O)c3C=C(C#N)C#N)CC2)cc1	TDP1 cell noCPT inconclusive (no result: ClpP mod)
COc1ccc2[nH]c(=O)c(CN(Cc3nnnn3Cc3ccco3)C3CCCCC3)cc2c1	TDP1 cell noCPT 16µM, ClpP mod inconclusive, TDP1 cell CPT inconclusive
Cc1cc(C)c2nc(NC(=O)c3ccc(S(=O)(=O)N4CCC(C)CC4)cc3)sc2c1	none (no result: D3 antag, IL-1B inflam inh)
C=CCOC(=O)C1=C(C)NC(C)=C(C(=O)OCC=C)C1c1ccc(C)o1	IL-1B inflam inh -77, TDP1 cell noCPT inconclusive, TDP1 cell CPT inconclusive
Cc1cc(C)n2c(Nc3ccc(Cl)cc3)c(-c3ccsc3)nc2n1	TDP1 cell noCPT inconclusive, TDP1 cell CPT inconclusive (no result: D3 antag, IL-1B inflam inh)
COc1ccc(CCc2nnc(CCC(=O)NCC3CCCO3)o2)cc1 (stereo not given)	none (no result: ClpP mod)
COc1cccc(CN2CC(C(=O)N3CCOCC3)CCC2=O)c1 (stereo not given)	none
COc1ccc(CCn2c(N)c(S(=O)(=O)c3cccs3)c3nc4ccccc4nc32)cc1OC	IL-1B inflam inh -55, TDP1 cell noCPT inconclusive, TDP1 cell CPT inconclusive
O=c1[nH]c(SCc2ccc(Cl)cc2)nc2ccccc12	none
CC1=C(C(=O)Nc2ccccc2C)C(c2ccco2)n2ncnc2N1 (stereo not given)	none (no result: D3 antag, IL-1B inflam inh)
CCC1(C)COC(C)(CC(=O)NNC(=O)Nc2ccccc2)OC1 (stereo not given)	none
COc1cccc(Nc2ncc3nc(CCc4ccccc4)c(=O)n(C[C@H]4CCCO4)c3n2)c1	TDP1 cell noCPT inconclusive (no result: D3 antag, IL-1B inflam inh, DRD3 agonist, ClpP mod)
O=C(CSc1nnc(CNC(=O)c2cccs2)o1)c1ccccc1	TDP1 cell noCPT inconclusive
COc1cc(NC(=O)C(CC(C)C)NS(=O)(=O)c2ccc3c(c2)CCCC(=O)N3)cc(OC)c1 (stereo not given)	none (no result: D3 antag, IL-1B inflam inh)
Cc1nnc(NS(=O)(=O)c2ccc(F)cc2)s1	none (no result: ClpP mod)
CC(C)c1ccc(COc2ccc(C(=O)N3CCOCC3)cc2)cc1	TDP1 cell noCPT 23µM, TDP1 cell CPT inconclusive
COc1ccc(OCCCC(=O)N(C)CC(=O)Nc2c(C)cccc2C)cc1	none
CCOC(=O)N/N=C\C=C\c1ccco1	TDP1 cell noCPT inconclusive (no result: ClpP mod)
O=c1n(CCCN2CCN(c3cccc(Cl)c3)CC2)nc2ccccn12	D3 antag -93, TDP1 cell noCPT inconclusive
O=C(NC1CCCCC1)N1CCN(CCc2ccccc2)CC1	D3 antag -61
O=S(=O)(NC1c2cccc3cccc(c23)C1Sc1ncccn1)c1ccc(Cl)cc1 (stereo not given)	TDP1 cell noCPT inconclusive, TDP1 cell CPT inconclusive
FCCCOc1ccc(CN2CCN(c3ccccc3F)CC2)cc1	D3 antag -60
COc1ccc(-c2cc(C(=O)N/N=C(\C)c3cccnc3)c3cc(C)ccc3n2)cc1OC	TDP1 cell noCPT 1.2µM, TDP1 cell CPT 8.2µM
CCc1cccc(NC(=O)CCc2c(C)nc3c(c2C)c(=O)n(C)c(=O)n3C)c1	TDP1 cell noCPT inconclusive, TDP1 cell CPT 23.1µM (no result: D3 antag, IL-1B inflam inh)
COc1ccc(OC)c(/C=C/C(=O)c2ccc(Cl)cc2)c1	IL-1B inflam inh -89, TDP1 cell noCPT inconclusive, TDP1 cell CPT 18µM
C/C(=N\NC(=O)c1cc(-c2cccnc2)nc2ccccc12)c1ccc(O)cc1O	TDP1 cell noCPT 10µM, TDP1 cell CPT 12µM
CC(C)(C)c1ccc(Oc2ccc(NC(=O)CCC(=O)OCC(=O)c3ccccc3)cc2)cc1	TDP1 cell noCPT 13µM, TDP1 cell CPT 14.6µM (no result: D3 antag, IL-1B inflam inh)
CCOc1ccc(-c2cc(C(=O)N3CCN(C)CC3)c3ccccc3n2)cc1	TDP1 cell noCPT inconclusive, ClpP mod 28.2µM, TDP1 cell CPT inconclusive
CCOC(=O)c1c(NC(=O)CN2C(=O)NC(C)(c3ccc(OC(F)F)cc3)C2=O)sc(C)c1C (stereo not given)	IL-1B inflam inh inconclusive, TDP1 cell noCPT 16µM, TDP1 cell CPT 21µM
COCCN(C(=O)COC(=O)CCCOc1ccc(OC)cc1)c1c(N)n(Cc2ccccc2)c(=O)[nH]c1=O	none
CN(C)S(=O)(=O)c1ccc(C(=O)Nc2nnc(-c3cccs3)o2)cc1	TDP1 cell noCPT 23.1µM, TDP1 cell CPT 13µM
Cc1ccc(S(=O)(=O)Nc2ccc3c(c2)n(C)c(=O)n3C)cc1	TDP1 cell noCPT inconclusive, TDP1 cell CPT 10.3µM
Cc1cc(CN2CCN(c3ccccc3F)CC2)cs1	TDP1 cell noCPT inconclusive (no result: D3 antag, IL-1B inflam inh)
COc1ccc([N+](=O)[O-])cc1NC(=O)C(C)N1CCCC1 (stereo not given)	D3 antag -62 (no result: ClpP mod)
CC(C)CCN1C(=O)c2ccccc2C1c1nnnn1-c1ccc2c(c1)OCCO2 (stereo not given)	TDP1 cell noCPT 16µM, TDP1 cell CPT 23µM
COc1ccc(CCNC(=O)CCCCn2c(=O)c3ccccc3n(CC(=O)Nc3ccc(C)cc3C)c2=O)cc1OC	none (no result: D3 antag, IL-1B inflam inh)
O=C(CSc1nnc(-c2ccccc2)c(-c2ccccc2)n1)Nc1ncc(Cl)cc1Cl	none
O=C(N1CCN(c2ccc(F)cc2)CC1)C1(c2cccs2)CCOCC1	TDP1 cell noCPT inconclusive
C[C@H]1CN(C2CCCCC2)C(=O)[C@@H]1CC(=O)Nc1ccccc1	IL-1B inflam inh inconclusive
C=C1C(=O)O[C@@H]2C[C@@H](C)[C@@H]3C=CC(=O)[C@@]3(C)[C@@H](OC(C)=O)[C@H]12	D3 antag -84, IL-1B inflam inh inconclusive, TDP1 cell noCPT 0.65µM, TDP1 cell CPT 0.82µM
CCc1ccc(S(=O)(=O)Nc2c(C)nn(C)c2C)cc1	TDP1 cell noCPT 11.2µM, TDP1 cell CPT 11.2µM
CN(CCc1ccccc1)C(=O)c1ccc(NC(=O)Cc2cccc(NC(=O)C3CCN(C(=O)C4CCCCC4)CC3)c2)cc1	TDP1 cell noCPT 21µM, TDP1 cell CPT inconclusive
COc1cc(C(=O)N(CCN(C)C)CC2CCCN(Cc3ccccc3F)C2)ccc1C (stereo not given)	IL-1B inflam inh inconclusive, TDP1 cell noCPT inconclusive, TDP1 cell CPT inconclusive
COc1ccc(/C=N/NC(=O)C2(C)NC(C)(C)Cc3ccccc32)cc1 (stereo not given)	none (no result: ClpP mod)
O=C(/C=C/c1ccccc1)NC(=S)Nc1ccc(CN2CCOCC2)cc1	D3 antag -57, IL-1B inflam inh -109, TDP1 cell noCPT 18µM, TDP1 cell CPT inconclusive (no result: ClpP mod)
COc1ccc(C(O)c2nc(-c3cccc(F)c3)cs2)cc1 (stereo not given)	IL-1B inflam inh -93, TDP1 cell noCPT inconclusive, TDP1 cell CPT 16µM
